# Measured values reported in PubChem BioAssay (NCATS).
# Records with an inconclusive call do not appear. A call without a number means that no potency is given here. Activity calls are given as the source filed them. Calls come from the whole dose curve; as a rule, active = well fitted cell-killing curve with a large enough effect; inconclusive = small, poorly fitted or top-dose-only effect, or effect the other way; inactive = flat fitted curve, though single readings scatter.
# Assay: qHTS for Inhibitors of Ubiquitin-specific Protease USP2a Using CHOP2 as the Reporter: Cytotox Assay (AID 652170); note: nearly all actives have a fitted effect of over 70% in size
# Conditions: HCT116 viability, CellTiter-Glo luminescence, 72 h; series mostly up to 46.1 µM
# Summary of the method: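 HCT116 human colon cancer cells, 600 per well in DMEM with 10% FBS, exposed to compounds for 72 hr at 37 deg C. ATP measured by CellTiter-Glo luminescence, normalized to DMSO cells and no-cell background.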
# Potency is the fitted concentration of half-maximal effect.
row,SMILES,Potency
1,Cc1ccc(-c2cc(C(=O)Nc3ccc(-n4cncn4)cc3)c3ccccc3n2)cc1C,inactive
2,Cc1ccc(C(=O)[C@H]2CC[C@@H](C(=O)Nc3ccc(S(=O)(=O)Nc4nccs4)cc3)C2)cc1C,inactive
3,COc1ccc(C(=O)Nc2nc(-c3ccccc3)cs2)cc1NS(=O)(=O)c1ccc(C)cc1,inactive
4,Cc1ccc(S(=O)(=O)Nc2ccc(C(=O)Nc3nc(-c4ccccc4)cs3)c(Cl)c2)cc1,14.8 µM (active)
5,Cc1ccc([S+](=O)([O-])n2cc(Cc3ccc(-c4ccccc4)cc3)c3ccccc32)cc1,inactive
6,Cc1ccc(S(=O)(=O)Nc2cncc(C(=O)Nc3nc(-c4ccccc4)cs3)c2)cc1,inactive
7,Cc1ccc(S(=O)(=O)N(C)c2ccccc2C(=O)Nc2nc(-c3ccccc3)cs2)cc1,inactive
8,COc1ccc(Cl)cc1C(=O)Nc1nc(-c2ccccc2)cs1,inactive
9,Cc1ccc(S(=O)(=O)Nc2ccccc2C(=O)Nc2ncc(-c3ccccc3)s2)cc1,18.7 µM (active)
10,Clc1nc(CN2CCOCC2)nc2sc3c(c12)CCCC3,inactive
